This is a sample that favours compounds with a hit; in the whole collection about 0.82% have one here.
MMP13 inh = MMP13 (human) collagenase inhibition; MMP-13 fTHP FRET cleavage, Mca fluorescence; actives 0.07% (n = 65,000); inhibition, % at 4 µM; AID 570; P45452;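 active means inhibition above the mean of compound-free control plate wells plus 3 SD, cut at about 14% in these data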;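 further: 0% = DMSO wells and 100% = wells with reference MMP-13 inhibitor after basal subtraction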
FXIa mix inh = factor XIa (human) inhibition, mixture screen; purified FXIa, fluorogenic substrate, pooled mixtures; inhibition, % at 5 µM; actives 0.19% (n = 62,000);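 further: each value is inhibition by a whole ten-compound pool holding the compound; 0% = enzyme with no mixture and 100% = wells lacking enzyme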
Target sequence (P03951 19-387 limits assumed): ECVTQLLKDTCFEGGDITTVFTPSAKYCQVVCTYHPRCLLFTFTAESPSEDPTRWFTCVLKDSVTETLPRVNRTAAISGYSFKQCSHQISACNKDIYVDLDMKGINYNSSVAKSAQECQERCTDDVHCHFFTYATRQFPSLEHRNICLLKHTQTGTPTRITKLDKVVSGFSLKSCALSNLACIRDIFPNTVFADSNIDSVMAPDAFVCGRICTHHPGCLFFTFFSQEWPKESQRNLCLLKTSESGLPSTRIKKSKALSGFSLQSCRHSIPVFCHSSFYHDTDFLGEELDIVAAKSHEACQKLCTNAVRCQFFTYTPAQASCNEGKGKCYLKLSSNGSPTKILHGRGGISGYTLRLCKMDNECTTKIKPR
Target sequence (P03951 388-625 limits assumed): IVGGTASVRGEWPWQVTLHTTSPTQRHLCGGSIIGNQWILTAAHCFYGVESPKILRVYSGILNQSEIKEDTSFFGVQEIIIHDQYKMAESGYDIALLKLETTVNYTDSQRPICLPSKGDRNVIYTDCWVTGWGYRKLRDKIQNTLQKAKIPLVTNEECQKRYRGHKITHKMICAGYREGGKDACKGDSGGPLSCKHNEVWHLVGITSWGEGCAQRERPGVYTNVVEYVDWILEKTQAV
C1s block = human complement C1s inhibition. AID 538. purified C1s, fluorogenic AMC substrate, pooled mixtures. mean inhibition % of two 10-compound mixtures (active compounds read high), % at 5 µM (by protocol). actives 0.16% (n = 62,000). P09871;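 active means inhibition above 20% in each of the two 10-compound mixture wells holding the compound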;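 further: 0% = enzyme wells lacking compound mixture and 100% = no-enzyme blank wells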
WNV NS2B-NS3 inh = blocks West Nile virus NS2B-NS3 protease activity | AID 577 | actives 0.18% (n = 65,000) | z-score (concentration not given with the values) | WNV NS2B-NS3 protease, fluorogenic substrate Ex360/Em465; active compounds read low | P06935; in the data active means z-score below about -3
Cathepsin G inh = inhibitors of human cathepsin G | P08311 | purified enzyme, AMC-tetrapeptide fluorescence, pooled mixtures | inhibition, % at 5 µM (by protocol) | actives 0.2% (n = 62,000);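 active means inhibition above 20% in each of the two mixture wells holding the compound; inactive means inhibition of 20% or less in either well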;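 further: 0% = enzyme control without mixture and 100% = blank lacking enzyme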
FXIIa inh mix = blocks human factor XIIa in pooled compound mixtures | inhibition, % at 5 µM | purified FXIIa, fluorogenic substrate | actives 0.2% (n = 62,000) | AID 684;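 further: 0% = enzyme without compound and 100% = no enzyme blank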
* marks the source's active call; other numbers are inactive results; x = not tested or not shown. Unless noted, no stated cut-off is given here; in the data, active means inhibition above about 20% (passing the limit was not always enough); inactive means the rest.

SMILES	MMP13 inh	FXIa mix inh	C1s block	WNV NS2B-NS3 inh	Cathepsin G inh	FXIIa inh mix
CCn1cc(SCC(=O)NCc2ccc3c(c2)OCO3)c2ccccc21	-12	10	3	1.7	6	4
CCOC(=O)C1CCN(CCC(=O)Nc2cccc(Cl)c2)CC1	2	5	-5	1.3	1	35*
O=C1CCC(=O)c2oc3ccccc3c2N1	-3	-17	-55	0.25	-25	21*
Cn1cc(C(=O)NCN2CCCCC2)c2ccccc21	-2	3	11	-6.6*	15	0
O=C1CC(N2CCC(O)(c3ccc(Cl)cc3)CC2)C(=O)N1 (configuration not stated)	7	7	2	-0.53	7	2
O=C(COC(=O)c1ccccn1)Nc1c(Cl)cccc1Cl	1	7	6	-1.1	11	0
Cc1ccc(-c2nc(C(=O)NC3CCCCCC3)no2)cc1	8	5	-62	1.7	-8	0
COc1ccc(C)cc1NC(=O)c1cnc2sccn2c1=O	4	-31	-153	-1.2	-15	16
CC(=O)Nc1nc2ccccc2n1CCOc1ccccc1Cl	2	10	-4	-5.6*	0	-14
COc1cccc(NC(=O)CCP(C)(=O)O)c1	0	6	63*	0.13	11	-14
O=C(c1ccco1)N1CCN(S(=O)(=O)c2ccc(S(=O)(=O)NC3CCCCC3)cc2)CC1	1	2	71*	0.42	9	9
CCn1cc(S(=O)(=O)CC(=O)Nc2ccc(OC)cc2)c2ccccc21	7	-4	-10	0.0031	5	0
CN(CCOc1ccc(Cl)cc1)c1ccc(S(=O)(=O)N2CCCCC2)cn1	-1	40*	-14	0.71	18	2
COCc1nnc(NC(=O)c2ccc(NC(=O)C(C)C)cc2)s1	15*	1	9	-0.94	9	-14
CCC(=O)Oc1ccc(-c2nc(-c3cccnc3)no2)cc1	0	x	x	0.17	x	x
O=C(NC(=Nc1ccccc1)N1CCOCC1)Nc1ccccc1	16*	1	2	-0.69	7	7
COc1cccc(N2CC(C(=O)Nc3ccc(C(=O)OC(C)C)cc3)CC2=O)c1 (configuration not stated)	0	9	-2	0.37	3	6
Cc1ccc(CS(=O)(=O)CCC(=O)NCCCN2CCCC2=O)cc1	-2	7	-28	-1.5	-1	22*
COc1ccccc1-n1c(SCC(=O)N2CCOCC2)nc(O)c(Cc2ccccc2)c1=O	-2	3	-14	-8.6*	-7	0
CN(c1ccc(O)cc1)c1nc(-c2ccccc2)cs1	20*	-9	-12	-0.79	1	10
C=C(C)c1cccc(C(C)(C)NC(=O)N2CCOCC2)c1	2	8	14	-0.18	10	1
Clc1ccc(-c2nn3c(Cn4cnc5ccccc54)nnc3s2)c(Cl)c1	-2	6	0	1.1	-7	0
COc1cc(NC(=O)c2cccs2)c(OC)cc1NC(=O)c1ccco1	4	5	4	-0.83	10	1
CCN(CC)c1ccc(NC(=O)CN2C(=O)CSc3ncccc32)c(C)c1	-12	23*	12	-1.3	29	0
COc1cccc(-n2c(SCC(=O)N3CCOCC3)nnc2-c2c[nH]c3ccccc23)c1	2	24*	-5	-0.3	6	6
SMILES	MMP13 inh	FXIa mix inh	C1s block	WNV NS2B-NS3 inh	Cathepsin G inh	FXIIa inh mix
O=C(COc1ccc(Cl)cc1)OCC(=O)N1CCCC1	3	7	-2	-0.07	-1	2
CCOC(=O)c1c(NC(=O)CNCCO)sc(C)c1C	-2	6	14	-1.1	13	-4
COC(=O)CSCc1nc2ccccc2[nH]c1=O	-7	9	12	-0.16	6	-12
C=C(C)c1cccc(C(C)(C)NC(=O)N2CC(C)OC(C)C2)c1 (configuration not stated)	7	2	-2	-0.35	-2	22*
CCOC(=O)N1CCN(C(=O)Cc2ccsc2)CC1	-2	2	-25	1.4	-1	5
COc1ccc2c3c(cccc13)NN=C2C	3	3	-10	-4.5*	-5	1
CCOC(=O)c1c(C)n(C)c2ccc(O)c(CN3CCCCC3)c12	2	2	-4	-0.55	1	6
